This is an account of results in paper PMC5540273 (PLoS ONE, 2017).

Molecules are shown by their SMILES.
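Note: KINOMEscan kinase panel screen.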

In the first test the test system is T1, FAK.
T1 construct: gene PTK2
The following applies: concentration: 1 μM, replicates: in singlicate; n = 1.
For `Nc1ncnc2c1ncn2-c1ccc(Cl)cc1` [AH2635], the “%Inh” value amounted to 0%.
`Nc1nc(-c2ccccc2F)c(-c2ccnc3ccccc23)s1` [GW560459]: the “%Inh” value is 0%.
Turning to `COc1cc2ncn(-c3cc(OCc4ccc(S(C)(=O)=O)cc4)c(C(N)=O)s3)c2cc1OC` [GW869979], the “%Inh” value stood at 2%.
The same measure, in the same setting: the figure for `CCC(=O)c1c(-c2ccccc2)c2cc(Cl)ccc2c(=O)n1Cc1cc(C(=O)NC2CC2)n(C)n1` is 0%; for `Nc1n[nH]c2nnc(-c3ccccc3)c(-c3ccccc3)c12` [GW554060] it is 0%.
As for `OCCCNc1nccc(-c2c(-c3cccc(C(F)(F)F)c3)nn3cc(C(F)(F)F)ccc23)n1` [GW630813], the “%Inh” value is 0%.
The same measure, in the same setting: the figure for `O=C(NCCNc1ccnc(Nc2ccc(F)cc2)n1)Nc1ccc2c(c1)OCO2` [GSK1379882] is 0%; for `CCC(=O)c1c(-c2ccccc2)c2cc(Cl)ccc2c(=O)n1Cc1cc(S(C)(=O)=O)n(CCC(C)(C)O)n1` it is 10%; for `FC(F)(F)c1ccc(-c2ncn(CCCN3CCOCC3)c2-c2ccncc2)cc1` [SB-217780] it is 1%.
On the same count and under the same terms, the figure for `COC(=O)c1c(-c2ccccc2)c2cc(Br)ccc2c(=O)n1Cc1ccc(S(C)(=O)=O)cc1` is 6%; for `CCCNC(=O)Nc1ccc(Oc2ncnc3ccn(C)c23)cc1` it is 3%; for `CCn1c(-c2ccoc2)nc2cnccc21` [SB-733887] it is 0%.
Still for that read-out and setting: the figure for `CCn1c(-c2nonc2N)nc2ccccc21` [SB-693162/GW549034] is 8%.
For the molecule `Cc1nc(N(C)[C@H]2CN(C(=O)CC#N)CC[C@H]2C)c2cc[nH]c2n1`, the “%Inh” value came to 0%.
On to `CCC(=O)c1c(-c2ccccc2)c2cc(Cl)ccc2c(=O)n1Cc1ccc(C(=O)O)cc1`, for which the “%Inh” value stood at 0%.
Same read-out and setting: the figure for `COc1ccc(Nc2nccc(N3CCC(NS(=O)(=O)c4ccc(NC(C)=O)cc4)C3)n2)cc1` (centres unmarked) [GSK1379729] is 0%.
Regarding `CCc1nc(-c2cccc(C)c2)c(-c2ccncc2)s1`, the “%Inh” value is 99.9%.
Still for that read-out and setting: the figure for `COc1cc(Nc2ccnc3ccc(C(F)(F)F)cc23)cc(OC)c1OC` [GW577382] is 0%; for `COc1ccc(-c2cc3c(C)nc(N)nc3n([C@H]3CC[C@H](O)CC3)c2=O)cn1` it is 0%; for `Cc1ccc(-c2ccc3c(ccc4sc5c(c43)NC[C@@H](C)N=C5N(C)C)n2)cn1` it is 0%.
Still for that read-out and setting: to `Cc1nnc(-c2ccc(C)c(-c3ccc(C(=O)O)cc3)c2)o1` [GW608005] belongs 0%.
The same measure, in the same setting: to `COC(=O)c1c(-c2ccccc2)c2cc(C)ccc2c(=O)n1Cc1ccccc1` belongs 0%; to `COc1cccc(C2=C(Nc3cccc(C(=O)O)c3)C(=O)NC2=O)c1` [SB-390770], 3%; to `Fc1cccc(CSc2nnc(-c3ccc4c(c3)CCO4)o2)c1`, 0%.
For `Cc1cccc(-c2cc(-c3c[nH]nc3-c3ccccn3)ccn2)c1` [GW679395], the “%Inh” value is given as 0%.
On the same count and under the same terms, the figure for `CN(C)c1cc(-c2ccc3c(N)n[nH]c3c2)nc(N)n1` [GSK2219329] is 0%; for `Cn1c(=O)c(F)c(Nc2ccc(I)cc2F)c2c(=O)n(OC[C@H](O)CO)cnc21` it is 30%.
Same read-out and setting: to `Cc1nnc(-c2ccc3ncn(-c4ccc(S(C)=O)cc4)c3c2)o1` (centres unmarked) belongs 1%; to `CCC(=O)c1c(-c2ccccc2)c2cc(Cl)ccc2c(=O)n1Cc1cc(S(C)(=O)=O)n(CC(N)=O)n1`, 0%; to `COc1cccc(-n2cnc3c(N)ncnc32)c1` [SKF-97416], 4%.
Same read-out and setting: the figure for `CCCC(=O)Nc1n[nH]c2ncc(-c3cccc4ccccc34)cc12` [SB-642057] is 8%; for `CN1C(=O)C(Nc2cc(Cl)c(O)c(Cl)c2)=C(c2ccc(Cl)cc2)C1=O` [SB-404321] it is 0%.
As to `Nc1nccc2scc(-c3ccc4c(c3)CCN4C(=O)Cc3ccccc3)c12` [GSK2576924], the “%Inh” value is given as 0%.
Same read-out and setting: the figure for `CCc1ccc(-c2ccc3c(c2)-c2nn(C)cc2S(=O)(=O)N3C)cc1` is 5%.
The same measure, in the same setting: to `O=C(NCc1cccs1)c1cc(C(=O)c2c(Cl)cccc2Cl)c[nH]1` [GW823670] belongs 91.3%; to `COC(=O)c1c(-c2ccccc2)c2cc(Br)ccc2c(=O)n1Cc1ccc(NC(=O)CCC(=O)O)cc1`, 0%; to `COc1ccc(CNC(=O)NC2CCN(c3ccnc(Nc4ccc(F)cc4)n3)C2)cc1` (centres unmarked) [GSK1379706], 4%.

For the next test, the system named is FER. As to conditions: concentration: 1 μM, replicates: in singlicate; n = 1.
Regarding `Nc1ncnc2c1ncn2-c1ccc(Cl)cc1` [AH2635], the “%Inh” value is listed as 26%.
Still for that read-out and setting: the figure for `Nc1nc(-c2ccccc2F)c(-c2ccnc3ccccc23)s1` [GW560459] is 13%; for `COc1cc2ncn(-c3cc(OCc4ccc(S(C)(=O)=O)cc4)c(C(N)=O)s3)c2cc1OC` [GW869979] it is 0%; for `CCC(=O)c1c(-c2ccccc2)c2cc(Cl)ccc2c(=O)n1Cc1cc(C(=O)NC2CC2)n(C)n1` it is 0%.
Still for that read-out and setting: to `Nc1n[nH]c2nnc(-c3ccccc3)c(-c3ccccc3)c12` [GW554060] belongs 21%; to `OCCCNc1nccc(-c2c(-c3cccc(C(F)(F)F)c3)nn3cc(C(F)(F)F)ccc23)n1` [GW630813], 8%; to `O=C(NCCNc1ccnc(Nc2ccc(F)cc2)n1)Nc1ccc2c(c1)OCO2` [GSK1379882], 0%.
As to `CCC(=O)c1c(-c2ccccc2)c2cc(Cl)ccc2c(=O)n1Cc1cc(S(C)(=O)=O)n(CCC(C)(C)O)n1`, the “%Inh” value is on record as 10%.
Still for that read-out and setting: to `FC(F)(F)c1ccc(-c2ncn(CCCN3CCOCC3)c2-c2ccncc2)cc1` [SB-217780] belongs 9%; to `COC(=O)c1c(-c2ccccc2)c2cc(Br)ccc2c(=O)n1Cc1ccc(S(C)(=O)=O)cc1`, 0%; to `CCCNC(=O)Nc1ccc(Oc2ncnc3ccn(C)c23)cc1`, 0%.
With `CCn1c(-c2ccoc2)nc2cnccc21` [SB-733887], the “%Inh” value was determined as 20%.
The same measure, in the same setting: to `CCn1c(-c2nonc2N)nc2ccccc21` [SB-693162/GW549034] belongs 0%; to `Cc1nc(N(C)[C@H]2CN(C(=O)CC#N)CC[C@H]2C)c2cc[nH]c2n1`, 0%.
On the same count and under the same terms, the figure for `CCC(=O)c1c(-c2ccccc2)c2cc(Cl)ccc2c(=O)n1Cc1ccc(C(=O)O)cc1` is 0%.
In the case of `COc1ccc(Nc2nccc(N3CCC(NS(=O)(=O)c4ccc(NC(C)=O)cc4)C3)n2)cc1` (centres unmarked) [GSK1379729], the “%Inh” value was found to be 24%.
As to `CCc1nc(-c2cccc(C)c2)c(-c2ccncc2)s1`, the “%Inh” value was 13%.
For `COc1cc(Nc2ccnc3ccc(C(F)(F)F)cc23)cc(OC)c1OC` [GW577382], the “%Inh” value is given as 21%.
Same read-out and setting: to `COc1ccc(-c2cc3c(C)nc(N)nc3n([C@H]3CC[C@H](O)CC3)c2=O)cn1` belongs 0%.
On the same count and under the same terms, the figure for `Cc1ccc(-c2ccc3c(ccc4sc5c(c43)NC[C@@H](C)N=C5N(C)C)n2)cn1` is 1%; for `Cc1nnc(-c2ccc(C)c(-c3ccc(C(=O)O)cc3)c2)o1` [GW608005] it is 0%.
On the same count and under the same terms, the figure for `COC(=O)c1c(-c2ccccc2)c2cc(C)ccc2c(=O)n1Cc1ccccc1` is 0%.
Consider `COc1cccc(C2=C(Nc3cccc(C(=O)O)c3)C(=O)NC2=O)c1` [SB-390770], for which the “%Inh” value was 40%.
The same measure, in the same setting: to `Fc1cccc(CSc2nnc(-c3ccc4c(c3)CCO4)o2)c1` belongs 0%; to `Cc1cccc(-c2cc(-c3c[nH]nc3-c3ccccn3)ccn2)c1` [GW679395], 4%; to `CN(C)c1cc(-c2ccc3c(N)n[nH]c3c2)nc(N)n1` [GSK2219329], 16%.
Still for that read-out and setting: to `Cn1c(=O)c(F)c(Nc2ccc(I)cc2F)c2c(=O)n(OC[C@H](O)CO)cnc21` belongs 10%; to `Cc1nnc(-c2ccc3ncn(-c4ccc(S(C)=O)cc4)c3c2)o1` (centres unmarked), 5%; to `CCC(=O)c1c(-c2ccccc2)c2cc(Cl)ccc2c(=O)n1Cc1cc(S(C)(=O)=O)n(CC(N)=O)n1`, 0%.
Turning to `COc1cccc(-n2cnc3c(N)ncnc32)c1` [SKF-97416], the “%Inh” value amounted to 0%.
Still for that read-out and setting: to `CCCC(=O)Nc1n[nH]c2ncc(-c3cccc4ccccc34)cc12` [SB-642057] belongs 3%; to `CN1C(=O)C(Nc2cc(Cl)c(O)c(Cl)c2)=C(c2ccc(Cl)cc2)C1=O` [SB-404321], 0%.
Still for that read-out and setting: to `Nc1nccc2scc(-c3ccc4c(c3)CCN4C(=O)Cc3ccccc3)c12` [GSK2576924] belongs 16%.
As to `CCc1ccc(-c2ccc3c(c2)-c2nn(C)cc2S(=O)(=O)N3C)cc1`, the “%Inh” value turned out to be 6%.
For the molecule `O=C(NCc1cccs1)c1cc(C(=O)c2c(Cl)cccc2Cl)c[nH]1` [GW823670], the “%Inh” value is given as 1%.
Consider `COC(=O)c1c(-c2ccccc2)c2cc(Br)ccc2c(=O)n1Cc1ccc(NC(=O)CCC(=O)O)cc1`, for which the “%Inh” value was 0%.
The same measure, in the same setting: the figure for `COc1ccc(CNC(=O)NC2CCN(c3ccnc(Nc4ccc(F)cc4)n3)C2)cc1` (centres unmarked) [GSK1379706] is 25%.
